Test results as given in PubChem BioAssay (NCATS).
Inconclusive results are not listed. Calls of active or inactive are those of the source. The call rests on the fitted dose curve; in most records, active means well fitted curve in the direction sought with a large enough effect; inconclusive means small, poorly fitted or top-dose-only effect, or another doubt; inactive means no such curve, though single readings can be large; an effect the other way counts as inactive or inconclusive.

What was measured:
[1] = tested on: Zika virus NS2B-NS3 protease (linked construct); assay: Primary screen NINDS Rhodamine qHTS for Zika virus inhibitors (AID 1347160); further: nearly all actives have a fitted effect of over 55% in size; further: potency means the concentration at half of the fitted maximal effect
Procedure, shortened: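 Percent inhibition, normalized to uninhibited and enzyme-free controls, is fitted to a 4-parameter Hill equation. Fluorescence change comes from a 15-min cleavage of 1.5 microM bis-peptide Rhodamine110 substrate by 25 nM linked NS2B-NS3 at room temperature.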

[2] = target: Calcium and integrin-binding protein 1 (Homo sapiens) (UniProt Q99828); assay: Primary qHTS for Identification of Calcium Integrin Binding Protein 1 (CIB1) Competitor (AID 1508620);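 further: GST tagged CIB1 binding a fluorescein labelled alphaIIb integrin peptide tracer; top concentration of the series differs between compounds; on the % scale 0 is the no-effect control and ±100 the full control effect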
Procedure, shortened: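 Fluorescence polarization competition: CIB1-GST (1 uM final) preincubated with compound 15 min at room temperature, then FITC-labeled alphaIIb peptide (100 nM final) added for another 15 min. Polarization read at Ex 480/Em 540.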

[3] = target: Glutathione peroxidase 1 (Homo sapiens) (UniProt P07203); assay: Primary qHTS Assay for Inhibitors of Recombinant Selenoprotein Glutathione Peroxidase 1 (GPX1) (AID 1845191); further: nearly all actives have a fitted effect of over 65% in size; on activity, negative = inhibition: on the % scale 0 is the no-effect control and ±100 the full control effect
Procedure, shortened: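 Recombinant GPX1 (10 nM final) was preincubated with compound for 30 min at room temperature, then reacted with 1 mM GSH, 0.5 mM CHP, 0.5 mM NADPH and 100 nM glutathione reductase; NADPH fluorescence (340/450 nm) was read at 0 and 15 min.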

[4] = target: Phospholipid hydroperoxide glutathione peroxidase GPX4 (Homo sapiens) (UniProt P36969); assay: Primary qHTS Assay for Inhibitors of Recombinant Selenoprotein Glutathione Peroxidase 4 (GPX4) (AID 1845192); further: nearly all actives have a fitted effect of over 65% in size; further: potency means the concentration at half of the fitted maximal effect; on activity change, negative = inhibition: on the % scale 0 is the no-effect control and ±100 the full control effect
Procedure, shortened: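 GR-coupled readout: 100 nM GR, 1 mM GSH, 0.5 mM NADPH; NADPH fluorescence (ex 340/em 450 nm) read at t=0 and after 15 min RT. GPX4 200 nM, preincubated 30 min with compound; substrate 0.5 mM CHP.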

[5] = target: Luciferin 4-monooxygenase (Photinus pyralis) (UniProt P08659); assay: Primary firefly luciferase (FLuc) qHTS assay for identification of artifact compounds. (AID 1845220); settings: outcome: dose series up to 54.1 µM unless noted; further: nearly all actives have a fitted effect of over 60% in size;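 on activity change, negative = inhibition: plate controls were DMSO vehicle for no effect and no enzyme for full effect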
Procedure, shortened: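 Reaction readout was CCD-imaged luminescence, taken 5 min after adding 10 nM purified firefly enzyme to compound-treated wells holding 10 uM luciferin and ATP in pH 7.6 buffer.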

[6] = Primary fluorescence-based thiol-reactive (MSTI) qHTS assay for identification of artifact compounds. (AID 1845221);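 further: thiol-reactive compounds lower the probe fluorescence signal; nearly all actives have a fitted effect of over 65% in size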
Procedure, shortened: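 Compounds were incubated 1 h at room temperature in the dark with the MSTI probe (4 uM) in PBS pH 7.4, 2% DMSO. Signals were normalized between Acetyl-MSTI and MSTI.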

[7] = tested on: Nanoluciferase (engineered Oplophorus gracilirostris luciferase); assay: Primary Nanoluciferase (NLuc) qHTS assay for identification of artifact compounds. (AID 1845222); further: potency means the concentration at half of the fitted maximal effect;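 on activity, negative = inhibition: NLuc secreted into diluted conditioned medium of S16 cells; 0% = DMSO and -100% = no enzyme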
Procedure, shortened: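 Concentration-response data were obtained by luminescence after 5 min with Nano-Glo substrate at 1:100. The enzyme was diluted S16 NLuc-expressing cell medium, preincubated with compound for 15 min at RT. Curves were fitted with a 4-parameter Hill model.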

[8] = Primary redox qHTS assay for identification of artifact compounds. (AID 1845223);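 further: 0% = DMSO and 100% = reference compound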
Procedure, shortened: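 Amplex Red (25 uM) and HRP (250 mU/mL) in HBSS, with compounds for 15 min, then 250 uM DTT for 30 min, room temperature, dark. Fluorescence 525/598 nm read; normalized to DMSO and 10 uM DA3003; Hill fit.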

NIH3T3 = assay: Cytotoxic Profiling of Annotated Libraries Using Quantitative High-Throughput Screening (AID 1296008); settings: Five cell lines viability, CellTiter-Glo ATP luminescence, 48-72 h; max response: stronger effect = lower value; further: nearly all actives have a fitted effect of over 60% in size; further: potency means the concentration at half of the fitted maximal effect; on max response: on the % scale 0 is the no-effect control and ±100 the full control effect
Procedure, shortened: (§1)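 Compounds were pin-transferred onto cells and incubated 48 or 72 hr at 37 degree Celsius, 95% humidity. CellTiter-Glo was added, plates sat 10 min at room temperature, then ATP-coupled luminescence was imaged as the viability read-out.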

C33A = assay: Primary qHTS to identify gynecologic anti-cancer compounds using libraries of approved drugs and bioactive compounds (AID 1345084); settings: Gynecologic cancer cell panel viability, ATPlite luminescence, 48 h; series mostly up to 57.5 µM; further: nearly all actives have a fitted effect of over 55% in size; further: potency means the concentration at half of the fitted maximal effect
Procedure, shortened: (§2)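 Luminescence from the ATPlite ATP-monitoring reagent indicates viable cell number; lower signal means cytotoxicity. Cells received compound 16 h after seeding and were exposed for 48 h across five concentrations.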

CAOV3 = assay: as above; settings: Gynecologic cancer cell panel viability, ATPlite luminescence, 48 h; series mostly up to 57.5 µM
Procedure, shortened: as §2

Es-2 = assay: as above; settings: Gynecologic cancer cell panel viability, ATPlite luminescence, 48 h; series mostly up to 57.5 µM
Procedure, shortened: as §2

Hek293T = assay: as above; settings: Gynecologic cancer cell panel viability, ATPlite luminescence, 48 h, control line for the selectivity index; series mostly up to 57.5 µM
Procedure, shortened: as §2

OV90 = assay: as above; settings: Gynecologic cancer cell panel viability, ATPlite luminescence, 48 h; series mostly up to 57.5 µM
Procedure, shortened: as §2

PA-1 = assay: as above; settings: Gynecologic cancer cell panel viability, ATPlite luminescence, 48 h; series mostly up to 57.5 µM
Procedure, shortened: as §2

Tov-21-G = assay: as above; settings: Gynecologic cancer cell panel viability, ATPlite luminescence, 48 h; series mostly up to 57.5 µM
Procedure, shortened: as §2

Tov112D = assay: as above; settings: Gynecologic cancer cell panel viability, ATPlite luminescence, 48 h; series mostly up to 57.5 µM
Procedure, shortened: as §2

HaCat = assay: Cytotoxic Profiling of Annotated Libraries Using Quantitative High-Throughput Screening (AID 1296008); settings: Five cell lines viability, CellTiter-Glo ATP luminescence, 48-72 h; max response: stronger effect = lower value; further: nearly all actives have a fitted effect of over 60% in size; further: potency means the concentration at half of the fitted maximal effect
Procedure, shortened: as §1

CASKI = assay: Primary qHTS to identify gynecologic anti-cancer compounds using libraries of approved drugs and bioactive compounds (AID 1345084); settings: Gynecologic cancer cell panel viability, ATPlite luminescence, 48 h; series mostly up to 57.5 µM; further: nearly all actives have a fitted effect of over 55% in size; further: potency means the concentration at half of the fitted maximal effect
Procedure, shortened: as §2

JEG-3 = assay: as above; settings: Gynecologic cancer cell panel viability, ATPlite luminescence, 48 h; series mostly up to 57.5 µM
Procedure, shortened: as §2

Sequence of Glutathione peroxidase 1 (Homo sapiens) (P07203 whole entry, looked up): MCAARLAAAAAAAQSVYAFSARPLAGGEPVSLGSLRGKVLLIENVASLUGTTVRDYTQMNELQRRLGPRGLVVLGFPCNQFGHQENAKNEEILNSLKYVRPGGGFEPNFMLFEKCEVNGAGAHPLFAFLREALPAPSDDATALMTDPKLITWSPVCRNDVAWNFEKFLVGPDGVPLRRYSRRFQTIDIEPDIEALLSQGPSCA
Sequence of Phospholipid hydroperoxide glutathione peroxidase GPX4 (Homo sapiens) (P36969 whole entry, looked up): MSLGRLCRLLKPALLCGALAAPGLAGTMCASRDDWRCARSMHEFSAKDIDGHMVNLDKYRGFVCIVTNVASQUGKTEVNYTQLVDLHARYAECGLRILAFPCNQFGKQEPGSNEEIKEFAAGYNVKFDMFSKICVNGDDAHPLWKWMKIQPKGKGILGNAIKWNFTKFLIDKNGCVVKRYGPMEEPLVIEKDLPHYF
Sequence of Calcium and integrin-binding protein 1 (Homo sapiens) (Q99828 whole entry, looked up): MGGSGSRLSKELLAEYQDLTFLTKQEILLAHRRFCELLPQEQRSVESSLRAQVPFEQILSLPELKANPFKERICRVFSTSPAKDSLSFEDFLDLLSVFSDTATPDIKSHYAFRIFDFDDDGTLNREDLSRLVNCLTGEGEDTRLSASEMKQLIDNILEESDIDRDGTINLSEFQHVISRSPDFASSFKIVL

COc1ccc(C23CCC(=O)C=C2N(C)CC3)cc1OC (configuration not stated)
inactive: Potency [1] | Potency [2] | Potency [3] | Potency [4] | outcome [5] | Potency [6] | Potency [7] | Potency [8] | max response (NIH3T3) -27.9% | Potency (C33A) | Potency (CAOV3) | Potency (Es-2) | Potency (Hek293T) | Potency (OV90) | Potency (PA-1) | Potency (Tov-21-G) | Potency (Tov112D)

CCC1(O)CCC2C3CCC4=CC(=O)CCC4C3CCC21CC (configuration not stated)
inactive: Potency [1] | Potency [4] | outcome [5] | Potency [6] | Potency [7] | Potency [8] | outcome (HaCat) | max response (NIH3T3) 1.71% | Potency (C33A) | Potency (CAOV3) | Potency (CASKI) | Potency (Es-2) | Potency (Hek293T) | Potency (JEG-3) | Potency (OV90) | Potency (PA-1) | Potency (Tov-21-G) | Potency (Tov112D)

COc1ccc(CC2C(=O)NC(C)C(=O)N(C)C3Cc4ccc(cc4)Oc4cc(ccc4OC4OC(CO)C(O)C(O)C4O)CC(C(=O)NC(C)C(=O)NC(CCC(=O)O)C(=O)N2C)N(C)C3=O)cc1 (configuration not stated)
inactive: Potency [1] | Potency [2] | activity change, negative = inhibition [5] -19.1% [at 11.6 µM] | activity change, negative = thiol reactive [6] -0.882% [at 11.5 µM] | activity, negative = inhibition [7] -15.7% [at 11.6 µM] | outcome (HaCat) | activity change, negative = cytotoxicity (CASKI) -30.7% [at 11.6 µM] | activity change, negative = cytotoxicity (JEG-3) -7.62% [at 11.6 µM] | activity change, negative = cytotoxicity (OV90) -30.8% [at 11.6 µM]
active: Potency (PA-1) 7.08 µM

C/C(=C\c1csc(C)n1)[C@@H]1C[C@@H]2O[C@@H]2CCC[C@H](C)[C@H](O)[C@@H](C)C(=O)C(C)(C)[C@@H](O)CC(=O)O1
inactive: Potency [1] | Potency [3] | Potency [4] | outcome [5] | Potency [6] | Potency [7] | Potency [8] | Potency (JEG-3) | Potency (OV90)

N#Cc1ccccc1-c1cc(-c2ccccn2)cn(-c2ccccc2)c1=O
active: Potency [4] 25.5 µM | Potency [7] 10.7 µM
inactive: Potency [1] | outcome [5] | Potency [6] | Potency [8] | max response (HaCat) 1.04% | max response (NIH3T3) -0.815% | Potency (C33A) | Potency (CAOV3) | Potency (CASKI) | Potency (Es-2) | Potency (Hek293T) | Potency (JEG-3) | Potency (OV90) | Potency (PA-1) | Potency (Tov-21-G) | Potency (Tov112D)

CC(C)=CCC[C@]1(C)C=Cc2c(O)c3c(c(CC=C(C)C)c2O1)O[C@]12C(=C[C@@H]4CC1C(C)(C)O[C@@]2(C/C=C(/C)C(=O)O)C4=O)C3=O
inactive: outcome [5] | Potency [7] | Potency [8]
active: Potency [1] 2.82 µM | Potency (HaCat) 4.61 µM | Potency (NIH3T3) 1.16 µM | Potency (C33A) 5.62 µM | Potency (CAOV3) 3.16 µM | Potency (CASKI) 2.24 µM | Potency (Es-2) 3.16 µM | Potency (Hek293T) 5.62 µM | Potency (JEG-3) 3.98 µM | Potency (OV90) 5.01 µM | Potency (PA-1) 4.47 µM | Potency (Tov-21-G) 7.94 µM | Potency (Tov112D) 5.01 µM

C/C=C(\C)C(=O)O[C@@H]1[C@@H](C)[C@]2(O)C3C=C(C)C(=O)[C@@]3(O)CC(CO)=C[C@H]2C2C(C)(C)[C@@]21OC(=O)C(C)CC (some centres not stated)
inactive: Potency [1] | Potency [2] | Potency [3] | Potency [4] | outcome [5] | Potency [6] | Potency [7] | Potency [8] | outcome (HaCat) | outcome (NIH3T3) | Potency (C33A) | Potency (CAOV3) | Potency (CASKI) | Potency (Hek293T) | Potency (OV90) | Potency (Tov-21-G) | Potency (Tov112D)

NNC(=O)c1nn(Cc2ccc(Cl)cc2Cl)c2ccccc12
inactive: Potency [1] | Potency [2] | Potency [3] | Potency [4] | outcome [5] | Potency [7] | Potency [8] | max response (HaCat) 3.64% | max response (NIH3T3) -5.07% | Potency (C33A) | Potency (CASKI) | Potency (Es-2) | Potency (Hek293T) | Potency (JEG-3) | Potency (OV90) | Potency (Tov112D)

Cc1ccc(-n2nccn2)c(C(=O)N2CCN(c3nc4cc(Cl)ccc4o3)CCC2C)c1 (configuration not stated)
inactive: Potency [1] | Potency [2] | Potency [4] | outcome [5] | Potency [6] | Potency [7] | outcome (HaCat) | outcome (NIH3T3) | Potency (C33A) | Potency (CAOV3) | Potency (CASKI) | Potency (Es-2) | Potency (Hek293T) | Potency (JEG-3) | Potency (OV90) | Potency (Tov-21-G) | Potency (Tov112D)

C[C@]12CC[C@H](O[C@@H]3O[C@H](CO)[C@@H](O)[C@H](O)[C@H]3O)CC1CC[C@@H]1C2CC[C@]2(C)[C@@H](C3=CC(=O)OC3)CC[C@]12O (some centres not stated)
active: Potency (C33A) 5.62 µM | Potency (Es-2) 10 µM | Potency (Hek293T) 7.94 µM | Potency (PA-1) 7.94 µM | Potency (Tov-21-G) 5.01 µM | Potency (Tov112D) 3.16 µM
inactive: Potency [1] | Potency [2] | Potency [3] | Potency [4] | outcome [5] inactive [at 25.7 µM] | Potency [6] | Potency [7] | Potency [8] | outcome (NIH3T3) | Potency (OV90)

CN(CC[C@H](N)CC(=O)N[C@H]1C=C[C@@H](n2ccc(N)nc2=O)O[C@@H]1C(=O)O)C(=N)N
inactive: activity change, negative = inhibition [1] 10.8% [at 10.7 µM] | Potency [2] | activity, negative = inhibition [3] -3.97% [at 9.52 µM] | outcome [4] inactive [at 9.73 µM] | outcome [5] inactive [at 11.6 µM] | activity change, negative = thiol reactive [6] -6.62% [at 11.5 µM] | activity, negative = inhibition [7] 0% [at 11.6 µM] | redox activity (% of DA3003) [8] -9.15% [at 11.5 µM] | outcome (HaCat) | activity change, negative = cytotoxicity (C33A) 6.23% [at 11.6 µM] | activity change, negative = cytotoxicity (CAOV3) 8.99% [at 11.6 µM] | activity change, negative = cytotoxicity (CASKI) 4.22% [at 11.6 µM] | activity change, negative = cytotoxicity (Es-2) -2.42% [at 11.6 µM] | activity change, negative = cytotoxicity (Hek293T) 1.23% [at 11.6 µM] | activity change, negative = cytotoxicity (JEG-3) 12.8% [at 11.6 µM] | activity change, negative = cytotoxicity (OV90) -7.37% [at 11.6 µM] | activity change, negative = cytotoxicity (PA-1) 5.22% [at 11.6 µM] | activity change, negative = cytotoxicity (Tov-21-G) 2.99% [at 11.6 µM] | activity change, negative = cytotoxicity (Tov112D) 1.2% [at 11.6 µM]

COc1cc2c(cc1O)C1(C)CCC(O)C(C)(C)C1CC2=O (configuration not stated)
inactive: Potency [1] | Potency [2] | Potency [3] | Potency [4] | outcome [5] | Potency [7] | Potency [8] | outcome (HaCat) | outcome (NIH3T3) | Potency (C33A) | Potency (CAOV3) | Potency (CASKI) | Potency (Es-2) | Potency (Hek293T) | Potency (JEG-3) | Potency (OV90) | Potency (PA-1) | Potency (Tov-21-G) | Potency (Tov112D)
